Measured values from PubChem BioAssay (NCATS).
Calls of active or inactive are those of the source. Calls come from the whole dose curve; as a rule, active = well fitted curve in the direction sought with a large enough effect; inactive = no such curve, though single readings can be large or run the other way.

target: Alpha-galactosidase (Coffea arabica) (UniProt Q42656); experiment: Counterscreen for Glucocerebrosidase Inhibitors: qHTS Assay for Coffee Bean alpha-Galactosidase at pH 5.9 (AID 998); conditions: coffee bean alpha-galactosidase enzyme assay; series mostly up to 76.9 µM
Sequence (Q42656 whole entry, looked up): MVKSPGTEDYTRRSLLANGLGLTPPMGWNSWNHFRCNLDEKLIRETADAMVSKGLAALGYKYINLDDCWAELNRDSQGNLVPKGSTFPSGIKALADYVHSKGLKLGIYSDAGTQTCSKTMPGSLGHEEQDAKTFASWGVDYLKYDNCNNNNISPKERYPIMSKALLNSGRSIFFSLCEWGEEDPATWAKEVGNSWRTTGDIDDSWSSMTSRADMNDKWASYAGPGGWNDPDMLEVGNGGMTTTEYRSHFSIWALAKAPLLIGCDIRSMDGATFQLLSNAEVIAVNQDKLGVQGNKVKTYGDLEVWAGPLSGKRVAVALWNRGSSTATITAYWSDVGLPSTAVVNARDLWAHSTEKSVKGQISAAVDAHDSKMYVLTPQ
Procedure, shortened: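 Compounds were titrated from 0.7 nM to 77 uM against green coffee bean alpha-galactosidase (2 nM) using 80 uM fluorogenic 4-methylumbelliferyl substrate. After 20 min at room temperature, reactions were stopped at pH 10 and read by fluorescence.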

Compound	outcome
COc1cc(Cc2cnc(N)nc2N)cc(OC)c1OC	inactive
CCN(CC)C(=S)SSC(=S)N(CC)CC	inactive
CCCC(CCC)C(=O)O	inactive
Cc1c(OCC(F)(F)F)ccnc1CS(=O)c1nc2ccccc2[nH]1 (centres undefined)	inactive
O=c1[nH]c2ccccc2n1C1CCN(CCCC(c2ccc(F)cc2)c2ccc(F)cc2)CC1	inactive
Cn1cnc([N+](=O)[O-])c1Sc1ncnc2nc[nH]c12	inactive
CN(C)C(=O)C(CCN1CCC(O)(c2ccc(Cl)cc2)CC1)(c1ccccc1)c1ccccc1	inactive
CN1CCC(=C2c3ccccc3C=Cc3ccccc32)CC1	inactive
CC[N+](C)(C)c1cccc(O)c1	inactive
